The results in this text go back to ChEMBL document CHEMBL1201862, “PubChem BioAssay data set” (2004).

About 2,100 (0.53%) of roughly 400,000 compounds were called active. Inconclusive results (about 14%) are left out. How the calls were made is not given here. The list comes from a sample in which actives are over-represented; it also holds similar structures and randomly drawn compounds.

Chain of Ataxin-2 (Homo sapiens) (Q99700 whole entry): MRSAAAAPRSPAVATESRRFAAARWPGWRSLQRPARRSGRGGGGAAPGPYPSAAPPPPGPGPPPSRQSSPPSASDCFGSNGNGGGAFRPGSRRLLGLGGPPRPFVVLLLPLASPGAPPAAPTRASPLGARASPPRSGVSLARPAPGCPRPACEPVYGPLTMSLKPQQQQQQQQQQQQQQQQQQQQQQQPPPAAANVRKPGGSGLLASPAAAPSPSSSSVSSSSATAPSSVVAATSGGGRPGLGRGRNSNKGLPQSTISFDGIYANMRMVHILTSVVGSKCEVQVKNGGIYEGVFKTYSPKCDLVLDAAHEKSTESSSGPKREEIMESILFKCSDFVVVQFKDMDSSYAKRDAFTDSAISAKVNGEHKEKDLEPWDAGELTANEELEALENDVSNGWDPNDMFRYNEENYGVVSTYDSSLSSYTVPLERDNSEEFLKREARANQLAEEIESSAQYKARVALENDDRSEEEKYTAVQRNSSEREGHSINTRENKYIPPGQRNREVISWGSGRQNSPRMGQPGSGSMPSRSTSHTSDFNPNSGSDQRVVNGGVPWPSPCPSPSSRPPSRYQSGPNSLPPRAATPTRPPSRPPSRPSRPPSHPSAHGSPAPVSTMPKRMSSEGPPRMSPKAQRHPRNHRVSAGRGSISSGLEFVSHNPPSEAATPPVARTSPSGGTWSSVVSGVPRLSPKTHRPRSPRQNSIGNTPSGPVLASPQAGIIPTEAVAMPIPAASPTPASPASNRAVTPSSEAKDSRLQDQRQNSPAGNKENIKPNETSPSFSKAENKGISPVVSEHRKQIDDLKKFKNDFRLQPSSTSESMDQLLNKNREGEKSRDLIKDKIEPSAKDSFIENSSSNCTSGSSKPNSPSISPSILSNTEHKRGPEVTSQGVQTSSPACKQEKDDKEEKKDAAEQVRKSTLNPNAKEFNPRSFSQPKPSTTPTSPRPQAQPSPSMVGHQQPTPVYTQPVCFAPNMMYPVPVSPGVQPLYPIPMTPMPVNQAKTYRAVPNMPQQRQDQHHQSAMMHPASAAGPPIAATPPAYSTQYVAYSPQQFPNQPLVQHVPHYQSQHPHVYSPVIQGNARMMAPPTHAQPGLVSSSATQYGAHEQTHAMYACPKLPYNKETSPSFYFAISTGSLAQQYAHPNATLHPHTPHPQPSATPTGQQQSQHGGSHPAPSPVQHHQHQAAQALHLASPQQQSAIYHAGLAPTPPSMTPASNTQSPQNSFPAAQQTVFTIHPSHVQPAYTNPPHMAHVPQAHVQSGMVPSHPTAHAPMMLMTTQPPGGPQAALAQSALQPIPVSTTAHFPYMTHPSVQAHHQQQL

The assay addresses Ataxin-2 (Homo sapiens) (UniProt Q99700). The assay can be described thus: qHTS for Inhibitors of ATXN expression. The format is functional.
As to `O=[N+]([O-])c1cc(S(=O)(=O)N2CCCCCC2)ccc1Cl`, the Potency was 42.3 µM (active).
For `CC(Oc1ccccc1Cl)C(=O)Nc1ccc(S(=O)(=O)N2CCCC2)cc1` (stereo unspecified), the Potency was 35.5 µM (active).
For `COc1ccc(Cl)cc1C(=O)Nc1ccc2nc(Nc3cccc(Cl)c3)cc(C)c2c1` the value was “inactive”.
For `O=S(=O)(Nc1cccc(-c2nc3cccnc3s2)c1)c1ccc2c(c1)OCCO2` the value was “inactive”; for `c1cc2cc(CNc3nc(NCC4CC4)nc4ccsc34)ccc2o1`, 25.1 µM (active); for `COc1ccc(N2C(=O)c3cccc4c(N(C)CCO)ccc(c34)C2=O)cc1`, “inactive”.
As for `CCn1c([N+](=O)[O-])nc2c1c(=O)[nH]c(=O)n2C`, the Potency was 22.4 µM (active).
Under `COc1ccc2cc(-c3nc(Cl)c4c5c(sc4n3)CCCC5)c(=O)oc2c1` stands “inactive”; under `COc1cc(N2N=C(c3ccccc3)CC2c2ccccc2)c(C=O)cc1C=O` (stereo unspecified), “inactive”; under `Cc1cccc(N2C(=O)c3cccc4c(N(C)CCO)ccc(c34)C2=O)c1`, “inactive”.
Under `COC(=O)c1cccc(C(=O)NCc2nc(-c3cccc(NC(=O)c4ccoc4C)c3)oc2C)c1` stands 31.6 µM (active); under `COc1ccccc1N1C(=O)c2cccc3c(Cl)ccc(c23)C1=O`, “inactive”.
Turning to `CCCC1=Nc2ncnn2C(c2cccs2)/C1=C(\O)OCC` (stereo unspecified), the Potency entry was “inactive”.
For `Cc1[nH]c2ccccc2c1C(O)CN1CCC2(CC1)OCCO2` (stereo unspecified) the value was “inactive”; for `COC(=O)c1c(C)oc2ccc(N(C(=O)Oc3ccccc3)S(=O)(=O)c3ccc(Cl)c([N+](=O)[O-])c3)cc12`, 35.5 µM (active); for `CC(C)c1ccc(NC2=NC(=N)c3ccccc32)cc1`, 39.8 µM (active).
Under `CCOc1cccc(/C=N/NC(=O)CC2C(=O)NN=C2C)c1O` (stereo unspecified) stands “inactive”.
For `COc1ccc2c(Cl)c(C(=O)NN3CCN(C)CC3)sc2c1` the value was “inactive”; for `O=C(CCCCCn1c(=S)[nH]c2ccc(N3CCOCC3)cc2c1=O)NCc1ccc(Cl)cc1`, “inactive”; for `O=C(CCc1ccc(O)cc1)N/N=C/c1coc2ccccc2c1=O`, “inactive”.
Regarding `NCC12CC3CC(C1)CC(c1ccc(Cl)cc1)(C3)C2`, the Potency was 44.7 µM (active).
Under `Clc1ccc(-n2nnnc2Sc2ncnc3sccc23)cc1` stands 20 µM (active); under `Cc1ccccc1C1N=C2Oc3ccccc3C=C2C(=O)N1` (stereo unspecified), “inactive”; under `Cc1ccc(-n2ncc(C(=O)NCCN3CCc4ccccc4C3)c2C2CCN(C(=O)OC(C)(C)C)CC2)c(C)c1`, 20 µM (active).
For the compound `Cc1c(C)c2cc(Cl)c(O)c(CN3CCN(C)CC3)c2oc1=O`, the Potency result is “inactive”.
For `CC[C@H]1C(c2ccc(F)cc2)=NN(c2ccccc2)[C@@H]1CO` the value was “inactive”.
Under `CCC(=O)Oc1ccc2c(C)c(Cl)c(=O)oc2c1` stands “inactive”; under `Nc1ccc(C#Cc2ccc3c(=O)c4ccccc4oc3c2)cc1`, “inactive”.
For `CCN(CC)C(=O)c1cc(-c2ccc3c(c2)OCO3)on1` the value was “inactive”; for `CCCC[n+]1c2ccccc2cc2ccccc21`, “inactive”.
In the case of `Cc1ccc(C2CC(=O)Nc3cc4c(cc32)OCCO4)cc1` (stereo unspecified), the Potency entry is “inactive”.
Under `CCCn1nc(NC(=O)c2ccco2)c2cc3ccccc3nc21` stands “inactive”.
With `O=C(/C=C/c1ccc(N2CCC(c3ccccc3)=N2)cc1)c1ccccc1`, the Potency entry was “inactive”.
Take `O=C(Nc1ccc(Cl)cn1)c1ccccc1SCc1ccccc1`: the Potency entry is “inactive”.
Under `Cc1c2c(n3c(nc4ccccc43)c1C#N)N(CCCN(C)C)CC2` stands “inactive”.
With `CC(=O)Nc1nc2n(n1)C(c1ccc(F)cc1)C=C(c1ccc(Cl)cc1)N2` (stereo unspecified), the Potency entry is “inactive”.
Under `O=C(Nc1nc2c(s1)CN(Cc1ccccc1)CC2)C1CCC1` stands “inactive”; under `COc1ccc(CNC(=O)CNS(=O)(=O)c2cccs2)cc1`, “inactive”.
Consider `CNc1nc(-c2cccs2)cc(C(F)(F)F)c1C#N`, for which the Potency result was “inactive”.
On to `CCCCn1c(=O)nc2n(-c3ccccc3)c3ccccc3cc-2c1=O`, for which the Potency result was “inactive”.
Under `CC(C)OC(=O)c1cc(NC(=S)Nc2ccc([N+](=O)[O-])cc2)cc(C(=O)OC(C)C)c1` stands 44.7 µM (active); under `CCN1C=C(C(=O)OC)C(c2cccc(C)c2)C(C(=O)OC)=C1`, “inactive”; under `CC(=O)Cn1c(=O)oc2ccccc21`, “inactive”.
Take `O=C(Nc1ccccc1)c1nsnc1C(=O)Nc1ccccc1`: the Potency result was “inactive”.
For `Cc1ccccc1NC(=O)c1nn(C)c(C(=O)Nc2ccccc2C)c1[N+](=O)[O-]` the value was “inactive”; for `Cc1cc(O)c(C(=O)/C=C/c2ccc(Cl)cc2)c(=O)o1`, “inactive”.
For `Clc1ccc(/C=C/c2ncc3ccccn23)cc1` the value was “inactive”; for `CCCC/C=C1/CCC(CN(C)C)C1=O` (stereo unspecified), 37.7 µM (active); for `COc1ccc(CCNC(=O)c2ccc3c(Cl)c4c(nc3c2)CCCC4)cc1OC`, 31.6 µM (active).
For `Clc1cccc(N2CCN(c3ncnc4c3nc3n4CCCCC3)CC2)c1` the value was 14.1 µM (active); for `CCOc1cc(CNC(C)(C)CO)cc(Br)c1OCc1ccc(Cl)cc1Cl`, 39.8 µM (active).
For `COc1ccc(/N=c2\oc3cc(O)ccc3cc2C(=O)NCC2CCCO2)c(OC)c1` (stereo unspecified), the Potency entry was “inactive”.
As for `COc1ccc(C2C3=C(CC(C)(C)CC3=O)N(C)C3=C2C(=O)CC(C)(C)C3)cc1`, the Potency entry is “inactive”.
Under `C=CCOc1c(Br)cc(CNCCCN2CCOCC2)cc1OC` stands “inactive”; under `O=C(/C=C/c1cc(Br)ccc1O)c1ccco1`, 39.8 µM (active); under `CCN(CC)CCCNC(=O)CSc1c2c(nc3cc(Cl)ccc13)CCCC2`, 28.2 µM (active).
Under `OCCCc1nc2n(n1)C(c1ccccc1Cl)C=C(c1cccs1)N2` (stereo unspecified) stands “inactive”.
For `Cc1cc(O)nc2nc3ccccc3n12` the value was “inactive”.
In the case of `CSC1=N/C(=C/c2cccnc2)C(=O)N1Cc1ccccc1`, the Potency result was “inactive”.
Under `CCOC(=O)C1=NN(C(=O)c2ccccc2)C(O)(c2ccc(C)cc2)C1` (stereo unspecified) stands “inactive”; under `O=C1C(Br)=C(c2ccccc2)C(c2ccccc2)=C1c1ccccc1`, 39.8 µM (active).
